# DT40 TDP1 no CPT: qHTS for Inhibitors of human tyrosyl-DNA phosphodiesterase 1 (TDP1): qHTS in cells in absence of CPT; 420,000 tested, 15% active; DT40 Tdp1-/- hTDP1 cells, no CPT, ATP luminescence, 48 h; Potency, µM (highest dose often 46.2 µM), for inactives: at the top dose activity change, negative = growth inhibition, usual class: inhibitors; AID 686978, 2013; note: nearly all actives have a fitted effect of over 55% in size
#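 Stably hTDP1-transfected Tdp1-null chicken DT40 cells were treated with library compounds minus camptothecin and grown for at least 48 hr at 37 °C, after which cellular ATP was quantified by luminescence.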
# KB-3-1 cytotox: KB-3-1 parental cell cytotoxicity; KB-3-1 viability, CellTiter-Glo ATP luminescence, 72 h; Potency, µM (series often up to 46.1 µM), actives largely listed as cytotoxic; 400,000 tested, 1.4% active; AID 1347075; note: nearly all actives have a fitted effect of over 60% in size
#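 Cells are dispensed, compounds pinned in, plates held at 37 °C for 72 h, then CellTiter-Glo is added and luminescence read after 10 minutes. Cell line: parental KB-3-1 in phenol-red-free DMEM, 10% FBS.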
# KB-V1 cytotox: KB-V1 MDR subline cytotoxicity; KB-V1 MDR cells viability, CellTiter-Glo, 72 h; Potency, µM (highest dose often 46.1 µM), usual class: cytotoxic; 400,000 tested, 3.4% active; note: nearly all actives have a fitted effect of over 60% in size
#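 qHTS viability screen in drug-selected KB-V1 MDR cells: 72 h compound treatment at 37 degrees C, ATP luminescence end point.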
# HT1080 IDH1KD tx: HT-1080 IDH1 knockdown cell toxicity (counter line). HT-1080 IDH1 knockdown viability, ATP luminescence, 48 h. Potency, µM (series often up to 46.1 µM), for inactives: at the top dose activity, negative = toxicity, usual class: cytotoxic. 360,000 tested, 2% active. AID 686971;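 note: 0% = DMSO wells and -100% = cell-free medium wells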
#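 Using the IDH1-knockdown HT-1080 line run in the same batch and compound series as the NT line, viability after 48 h at 37 °C was determined by CellTiter-Glo luminescence and expressed as % activity.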
# TDP1 cell CPT: DT40-hTDP1 cell growth loss with CPT; chicken DT40 Tdp1-/-;hTDP1 cells + 20 nM CPT, ATP luminescence, 48 h; Potency, µM (doses to about 46.2 µM), for inactives: top-dose activity change, negative = growth inhibition, usual class: inhibitors; 420,000 tested, 12% active; AID 686979; note: nearly all actives have a fitted effect of over 55% in size
#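 Cell growth measured by CellTiter-Glo luminescence after a minimum 48 h, 37 C compound exposure with 20 nM CPT in Tdp1-knockout DT40 cells stably expressing hTDP1, seeded 400/well; qHTS titration format.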
# HT1080-NT tox: kills 2HG-producing HT-1080-NT fibrosarcoma cells; HT-1080-NT fibrosarcoma viability, CellTiter-Glo ATP luminescence, 48 h; Potency, µM (top dose mostly 46.1 µM), for inactives: at the highest dose activity, negative = less viability, usual class: cytotoxic; 360,000 tested, 1.6% active; AID 686970;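 note: NT is the 2HG producing partner of a matched IDH1 knockdown line; 0% = DMSO-treated cells and -100% = media-only wells without cells; nearly all actives have a fitted effect of over 55% in size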
#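 HT-1080-NT; 750 cells/well; 5% FBS RPMI; 48 h compound, 37 degrees C; CellTiter-Glo luminescence; curve fitting and curve-class assignment.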
# An asterisk follows results filed as active; i = inactive; ? = inconclusive; nt = not tested or not shown; [ ] = dose if it differs, or a comment. Compounds with a hit are over-represented: about 19% of the library has one in this group of screens. Calls come from the whole dose curve; as a rule, active = well fitted curve in the direction sought with a large enough effect; inconclusive = small, poorly fitted or top-dose-only effect, or another doubt; inactive = no such curve, though single readings can be large; an effect the other way counts as inactive or inconclusive. Unless noted, % is set by controls: 0 for no effect and ±100 for the full control effect; potency is the fitted concentration of half-maximal effect.
SMILES,DT40 TDP1 no CPT,KB-3-1 cytotox,KB-V1 cytotox,HT1080 IDH1KD tx,TDP1 cell CPT,HT1080-NT tox
NS(=O)(=O)c1ccc(NC(=O)Nc2ccc(C(F)(F)F)cc2)cc1,18.4µM*,i,i,20.6µM*,?,?
OCC(O)COc1ccc(Cl)cc1 (stereo not drawn),-20.6%,nt,nt,nt,-16.7%,nt
COc1ccccc1P(=O)(Cc1ccccc1[N+](=O)[O-])c1ccccc1 (stereo not drawn),14.6µM*,i,?,-0.5%,?,-13.1%
COc1cccc(-n2cc(C(=O)NCc3ccc(C)cc3)c3ccccc3c2=O)c1,?,nt,nt,nt,14.6µM*,nt
CC(=O)c1ccc(NS(=O)(=O)c2ccc(Br)s2)cc1,7.6%,i,i,nt,-6.7%,nt
COc1cc(NC(=O)CCN2CCN(c3ccccc3F)CC2)cc(OC)c1,-13.0%,i,i,-2.8%[9.24 µM],29.1µM*,-28.1%
O=[N+]([O-])c1cc(C(F)(F)F)cc([N+](=O)[O-])c1N1CCN(S(=O)(=O)c2ccccc2)CC1,?,i,i,11.6%,?,9.6%
CCCCCCn1c(COc2ccccc2F)nnc1SCC(=O)N1c2ccccc2NC(=O)C1(C)C,16.4µM*,?,?,?,23.1µM*,-1.8%[9.24 µM]
COc1ccccc1CNS(=O)(=O)c1ccc2c(c1)CC(C)N2C(=O)C1CC1 (stereo not drawn),?,i,?,-26.4%,?,?
CCCCOc1ccc(S(=O)(=O)Nc2cccnc2)cc1,10.3µM*,25.9µM*,5.8µM*,-15.8%,9.2µM*,?
O=C(C[n+]1cccc2ccccc21)c1ccc(F)cc1,-24.1%,i,i,nt,-8.9%,nt
Cc1c(NC(=O)C(C)OC(=O)c2cc(-c3cccc4ccccc34)nc3ccccc23)c(=O)n(-c2ccccc2)n1C (stereo not drawn),?,i,9.2µM*,-1.8%,-17.5%,-7.5%
O=C(NCc1ccc(F)cc1)C(c1ccccc1)N(C(=O)c1csnn1)c1ccccc1 (stereo not drawn),?,i,?,-16.0%,?,-18.7%
COc1ccc(OC)c(-c2cc(C(=O)N/N=C/c3ccc(F)cc3)c3ccccc3n2)c1,1.03µM*,i,i,-22.8%,5.17µM*,-21.5%
CCc1nn(CC(=O)NCc2cccc(OC)c2)c(=O)c2cc3cc(F)ccc3n12,-29.1%,i,i,nt,?,nt
O=C(NC1CCCCC1)C(c1ccc2ncccc2c1)N(Cc1ccco1)C(=O)c1ccc2c(c1)OCCO2 (stereo not drawn),?,?,i,-4.7%,?,0.9%
N#Cc1cccc(C(=O)C(=O)N2CCN(C(=O)OCc3ccccc3)CC2)c1,23.1µM*,i,?,21.7%,?,28.3%
CNc1nc(N/N=C/c2cc([N+](=O)[O-])ccc2F)nc(Nc2ccccc2)n1,7.31µM*,i,?,-5.1%,13µM*,0.0%
O=C1CCc2cccc(O)c2N1,-3.5%,i,i,11.1%,13.5%,7.8%
CC(C)c1ccc(NC(=O)CSC2=Nc3ccccc3C3=NC(CCC(=O)NCc4ccco4)C(=O)N23)cc1 (stereo not drawn),-4.2%,i,i,nt,-15.3%,nt
COc1ccc(CCC(=O)O)c(C(CC(=O)O)C(=O)O)c1OS(=O)(=O)c1ccc(C)cc1 (stereo not drawn),-15.8%,?,i,5.4%,-2.6%,11.2%
COc1ccc(OC(=O)CN2C(=O)C3C4CCC(C4)C3C2=O)cc1 (stereo not drawn),?,i,i,2.6%,3.0%,-1.6%
COCCNC(=O)CCC1CCN(Cc2ccc(-c3ccccc3)cc2)CC1,?,i,i,-13.3%,?,-11.0%
O=c1c2ccccc2nc2sc3ccccc3n12,13µM*,i,i,-19.2%,?,-24.7%
CCOC(=O)[C@@H]1[C@H]2COc3cc(OC)ccc3[C@@H]2N2C(=O)N(c3ccc(Br)cc3)C(=O)[C@]12C,?,i,i,1.3%,14.6µM*,8.4%
SMILES,DT40 TDP1 no CPT,KB-3-1 cytotox,KB-V1 cytotox,HT1080 IDH1KD tx,TDP1 cell CPT,HT1080-NT tox
CC(O)CN(CC(C)O)c1ccc2c(c1)Cc1cc([N+](=O)[O-])ccc1-2 (stereo not drawn),14.6µM*,i,i,?,18.4µM*,-21.4%
COc1cnc(-c2ccccn2)nc1Oc1ccccc1,0.461µM*,i,?,21.5%,0.461µM*,8.3%
COc1ccc(C2C(C#N)=C(C)NC(C)=C2C#N)c(OC)c1,8.6%,i,i,8.4%,4.3%,5.5%
CSc1cc(-c2ccc(Cl)cc2)c(C(=O)N2CCCC2)s1,?,i,?,-2.3%,-24.1%,-2.3%
NNc1nc2c(-c3ccc(Cl)cc3)nnn2c2ccccc12,?,i,i,-1.8%,10.3µM*,2.0%
COc1ccc(N2C(=O)NC(NS(=O)(=O)c3ccccc3)(C(F)(F)F)C2=O)cc1 (stereo not drawn),-6.2%,i,i,5.0%,-5.5%,-2.1%
COc1cccc(NC(=O)CSC2=Nc3ccccc3C3=NC(CC(=O)NCCc4ccccc4)C(=O)N23)c1 (stereo not drawn),-7.8%,i,?,nt,-18.1%,nt
COc1ccc(CCNC(=O)CSc2cc(=O)n(C)c3ccccc23)cc1OC,-12.4%,i,i,nt,-12.7%,nt
COc1ccc(S(=O)(=O)N2CCCCC2)cc1NC(=O)CCc1nc2ccccc2c(=O)[nH]1,-28.6%,i,i,-12.1%,-21.7%,-15.0%
Cc1oc(-c2cccc(Br)c2)nc1Cn1c(SCc2cccc(F)c2)nc2cccnc21,20.6µM*,nt,nt,nt,?,nt
CCc1c(C)nc2ncnn2c1N1CCCC(C(=O)NCc2ccco2)C1 (stereo not drawn),?,?,i,5.3%,?,0.5%
Cc1ccccc1CN(C)CC(=O)Nc1cccc(S(=O)(=O)N(C)c2ccccc2)c1,16.4µM*,?,?,-9.2%,20.6µM*,-15.0%
Cc1ccc(S(=O)(=O)N2CCCC2CNC(=O)c2ccccc2)cc1 (stereo not drawn),-29.4%,i,i,3.2%,?,0.7%
COc1cccc(OC)c1-c1nn2c(-c3ccccc3Cl)nnc2s1,-23.1%,i,9.2µM*,-8.9%,0.1%,-1.5%
Fc1c(-c2ccc3ncnc(NCc4cccs4)c3c2)ccc2c1OCO2,nt,i,i,nt,nt,nt

# High-throughput results as filed in PubChem.
